Key:
[1] = target: 5'-AMP-activated protein kinase catalytic subunit alpha-2 (Homo sapiens) (UniProt P54646); details: at 1 µM
[2] = target: T1, NUAK family SNF1-like kinase 1 (Homo sapiens) (UniProt O60285); details: at 0.1 µM
T1 sequence (whole entry): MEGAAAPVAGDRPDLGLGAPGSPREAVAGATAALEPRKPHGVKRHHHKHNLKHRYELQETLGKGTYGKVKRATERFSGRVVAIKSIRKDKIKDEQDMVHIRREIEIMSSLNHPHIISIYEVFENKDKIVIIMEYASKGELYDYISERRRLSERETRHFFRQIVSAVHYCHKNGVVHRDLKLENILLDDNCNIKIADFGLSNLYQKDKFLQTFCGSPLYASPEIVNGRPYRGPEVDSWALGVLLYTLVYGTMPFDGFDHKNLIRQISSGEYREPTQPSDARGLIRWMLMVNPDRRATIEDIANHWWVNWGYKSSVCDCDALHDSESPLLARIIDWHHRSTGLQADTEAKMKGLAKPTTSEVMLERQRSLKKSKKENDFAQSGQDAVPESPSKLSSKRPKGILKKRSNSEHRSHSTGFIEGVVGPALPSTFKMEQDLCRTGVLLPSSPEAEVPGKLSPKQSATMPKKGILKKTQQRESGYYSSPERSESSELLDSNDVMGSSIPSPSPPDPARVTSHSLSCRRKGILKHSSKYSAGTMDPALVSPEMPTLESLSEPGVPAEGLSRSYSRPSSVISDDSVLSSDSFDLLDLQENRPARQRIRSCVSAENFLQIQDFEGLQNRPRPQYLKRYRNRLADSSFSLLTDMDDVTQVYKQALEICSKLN

[3] = target: T1, NUAK family SNF1-like kinase 1 (Homo sapiens); details: at 1 µM
[4] = target: T2, Serine/threonine-protein kinase BRSK1 (Homo sapiens) (UniProt Q8TDC3); details: at 0.1 µM
T2 sequence (whole entry): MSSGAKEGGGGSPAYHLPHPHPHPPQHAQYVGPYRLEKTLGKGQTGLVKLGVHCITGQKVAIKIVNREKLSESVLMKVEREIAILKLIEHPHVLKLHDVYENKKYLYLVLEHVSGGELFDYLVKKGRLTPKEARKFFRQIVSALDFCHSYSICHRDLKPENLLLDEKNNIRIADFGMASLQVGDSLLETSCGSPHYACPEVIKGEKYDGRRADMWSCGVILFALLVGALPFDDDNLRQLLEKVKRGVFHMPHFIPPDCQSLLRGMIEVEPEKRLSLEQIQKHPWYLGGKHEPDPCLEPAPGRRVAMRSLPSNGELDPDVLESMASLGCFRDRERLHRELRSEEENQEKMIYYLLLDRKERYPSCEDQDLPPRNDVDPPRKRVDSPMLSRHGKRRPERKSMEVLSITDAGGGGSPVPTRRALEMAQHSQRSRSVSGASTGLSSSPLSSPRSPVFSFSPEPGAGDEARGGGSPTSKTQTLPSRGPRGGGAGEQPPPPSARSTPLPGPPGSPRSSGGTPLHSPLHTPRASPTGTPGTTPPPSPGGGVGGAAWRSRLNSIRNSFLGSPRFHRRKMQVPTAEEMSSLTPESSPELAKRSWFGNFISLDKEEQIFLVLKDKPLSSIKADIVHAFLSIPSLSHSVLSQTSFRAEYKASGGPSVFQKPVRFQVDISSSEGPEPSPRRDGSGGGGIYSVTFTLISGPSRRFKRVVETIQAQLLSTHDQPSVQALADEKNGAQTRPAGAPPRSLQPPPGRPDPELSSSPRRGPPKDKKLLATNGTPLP

[5] = target: T2, Serine/threonine-protein kinase BRSK1 (Homo sapiens); details: at 1 µM
[6] = target: T3, Serine/threonine-protein kinase BRSK2 (Homo sapiens) (UniProt Q8IWQ3); details: at 0.1 µM
T3 sequence (whole entry): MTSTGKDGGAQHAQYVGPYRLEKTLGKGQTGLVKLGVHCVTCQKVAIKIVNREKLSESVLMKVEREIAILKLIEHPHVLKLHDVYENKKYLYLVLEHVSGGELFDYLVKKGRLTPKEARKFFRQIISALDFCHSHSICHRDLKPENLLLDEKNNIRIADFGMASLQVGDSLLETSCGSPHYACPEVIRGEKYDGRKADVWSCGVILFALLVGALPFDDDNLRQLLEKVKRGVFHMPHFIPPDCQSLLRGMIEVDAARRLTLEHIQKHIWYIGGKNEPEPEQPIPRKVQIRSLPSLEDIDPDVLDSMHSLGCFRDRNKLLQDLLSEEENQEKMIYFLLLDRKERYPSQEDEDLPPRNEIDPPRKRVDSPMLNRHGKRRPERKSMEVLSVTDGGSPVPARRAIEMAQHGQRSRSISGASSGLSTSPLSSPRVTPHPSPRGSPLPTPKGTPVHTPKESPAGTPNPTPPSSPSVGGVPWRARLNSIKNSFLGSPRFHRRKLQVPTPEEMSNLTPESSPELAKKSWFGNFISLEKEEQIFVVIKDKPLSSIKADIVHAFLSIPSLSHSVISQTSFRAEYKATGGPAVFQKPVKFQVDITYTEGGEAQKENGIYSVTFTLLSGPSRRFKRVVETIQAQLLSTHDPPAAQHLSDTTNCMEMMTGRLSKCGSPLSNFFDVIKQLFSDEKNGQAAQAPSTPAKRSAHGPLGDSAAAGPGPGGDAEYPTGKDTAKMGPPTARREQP

[7] = target: T3, Serine/threonine-protein kinase BRSK2 (Homo sapiens); details: at 1 µM
[8] = target: Calcium/calmodulin-dependent protein kinase type 1D (Homo sapiens) (UniProt Q8IU85); details: at 0.1 µM
Sequence of Calcium/calmodulin-dependent protein kinase type 1D (Homo sapiens) (Q8IU85 whole entry, looked up): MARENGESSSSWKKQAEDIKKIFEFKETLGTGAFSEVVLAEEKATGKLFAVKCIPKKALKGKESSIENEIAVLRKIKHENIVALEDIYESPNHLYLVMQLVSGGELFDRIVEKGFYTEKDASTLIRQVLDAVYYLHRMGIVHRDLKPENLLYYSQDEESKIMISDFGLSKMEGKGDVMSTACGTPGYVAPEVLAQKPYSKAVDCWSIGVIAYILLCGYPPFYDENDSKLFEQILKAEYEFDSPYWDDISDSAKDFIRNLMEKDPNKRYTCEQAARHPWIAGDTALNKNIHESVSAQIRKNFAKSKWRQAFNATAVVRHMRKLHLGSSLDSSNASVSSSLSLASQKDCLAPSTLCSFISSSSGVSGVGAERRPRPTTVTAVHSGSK

[9] = target: Calcium/calmodulin-dependent protein kinase type 1D (Homo sapiens) (UniProt Q8IU85); details: at 1 µM
[10] = target: Calcium/calmodulin-dependent protein kinase type II subunit alpha (Homo sapiens) (UniProt Q9UQM7); details: at 0.1 µM
Sequence of Calcium/calmodulin-dependent protein kinase type II subunit alpha (Homo sapiens) (Q9UQM7 whole entry): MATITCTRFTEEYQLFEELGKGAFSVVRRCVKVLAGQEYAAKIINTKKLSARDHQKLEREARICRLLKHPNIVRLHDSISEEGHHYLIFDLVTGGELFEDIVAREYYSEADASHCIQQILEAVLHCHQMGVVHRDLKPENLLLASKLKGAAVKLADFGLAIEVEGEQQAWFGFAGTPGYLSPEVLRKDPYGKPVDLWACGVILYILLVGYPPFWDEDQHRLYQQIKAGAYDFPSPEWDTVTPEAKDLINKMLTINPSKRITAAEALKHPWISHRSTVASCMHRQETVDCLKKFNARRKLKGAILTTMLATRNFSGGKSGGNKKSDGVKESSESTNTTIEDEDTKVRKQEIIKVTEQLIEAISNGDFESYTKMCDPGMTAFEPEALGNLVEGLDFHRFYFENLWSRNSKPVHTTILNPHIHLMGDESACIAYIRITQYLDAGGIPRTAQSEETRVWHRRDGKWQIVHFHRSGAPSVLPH

[11] = target: Calcium/calmodulin-dependent protein kinase type II subunit alpha (Homo sapiens) (UniProt Q9UQM7); details: at 1 µM
[12] = target: Calcium/calmodulin-dependent protein kinase type II subunit delta (Homo sapiens) (UniProt Q13557); details: at 0.1 µM
Sequence of Calcium/calmodulin-dependent protein kinase type II subunit delta (Homo sapiens) (Q13557 whole entry): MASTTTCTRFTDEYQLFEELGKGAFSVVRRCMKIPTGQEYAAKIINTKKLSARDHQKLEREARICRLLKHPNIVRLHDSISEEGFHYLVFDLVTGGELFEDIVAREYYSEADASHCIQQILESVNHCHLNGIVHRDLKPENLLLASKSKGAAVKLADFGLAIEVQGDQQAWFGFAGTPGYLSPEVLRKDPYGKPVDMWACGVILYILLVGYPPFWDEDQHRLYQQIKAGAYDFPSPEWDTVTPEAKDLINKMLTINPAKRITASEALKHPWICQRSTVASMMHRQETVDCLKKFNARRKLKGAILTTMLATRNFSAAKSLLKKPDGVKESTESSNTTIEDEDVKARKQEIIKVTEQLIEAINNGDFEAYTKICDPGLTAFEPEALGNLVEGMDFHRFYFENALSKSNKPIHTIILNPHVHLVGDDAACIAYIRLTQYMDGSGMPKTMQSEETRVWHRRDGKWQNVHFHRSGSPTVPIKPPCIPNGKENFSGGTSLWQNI

[13] = target: Calcium/calmodulin-dependent protein kinase type II subunit delta (Homo sapiens) (UniProt Q13557); details: at 1 µM
[14] = target: T4, Calcium/calmodulin-dependent protein kinase type IV (Homo sapiens) (UniProt Q16566); details: at 0.1 µM
T4 sequence (whole entry): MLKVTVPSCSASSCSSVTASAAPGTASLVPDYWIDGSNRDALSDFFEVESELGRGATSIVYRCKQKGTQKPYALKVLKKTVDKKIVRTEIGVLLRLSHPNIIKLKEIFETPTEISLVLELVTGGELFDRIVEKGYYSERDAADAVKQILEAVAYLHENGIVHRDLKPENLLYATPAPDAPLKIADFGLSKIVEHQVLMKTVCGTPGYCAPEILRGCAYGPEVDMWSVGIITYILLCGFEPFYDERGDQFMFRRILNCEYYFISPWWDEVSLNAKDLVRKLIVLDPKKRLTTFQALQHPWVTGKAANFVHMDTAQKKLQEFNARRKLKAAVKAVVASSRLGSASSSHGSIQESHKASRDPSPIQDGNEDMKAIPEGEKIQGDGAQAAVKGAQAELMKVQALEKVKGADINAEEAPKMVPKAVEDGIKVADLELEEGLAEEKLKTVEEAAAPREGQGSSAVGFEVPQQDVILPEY

[15] = target: T4, Calcium/calmodulin-dependent protein kinase type IV (Homo sapiens); details: at 1 µM
[16] = target: T5, Serine/threonine-protein kinase Chk1 (Homo sapiens) (UniProt O14757); details: at 0.1 µM
T5 sequence (whole entry): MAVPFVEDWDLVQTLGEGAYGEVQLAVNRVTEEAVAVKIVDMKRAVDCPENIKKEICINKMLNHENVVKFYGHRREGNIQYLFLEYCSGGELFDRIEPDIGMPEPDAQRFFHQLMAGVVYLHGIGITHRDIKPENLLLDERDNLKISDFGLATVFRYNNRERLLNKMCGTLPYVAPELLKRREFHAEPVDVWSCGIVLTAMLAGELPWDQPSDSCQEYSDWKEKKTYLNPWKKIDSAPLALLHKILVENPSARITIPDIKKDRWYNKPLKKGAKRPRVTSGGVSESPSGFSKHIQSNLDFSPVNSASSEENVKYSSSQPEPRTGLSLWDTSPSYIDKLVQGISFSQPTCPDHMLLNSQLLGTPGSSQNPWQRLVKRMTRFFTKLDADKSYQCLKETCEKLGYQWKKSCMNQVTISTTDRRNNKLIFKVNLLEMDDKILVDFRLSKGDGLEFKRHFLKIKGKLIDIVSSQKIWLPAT

[17] = target: T5, Serine/threonine-protein kinase Chk1 (Homo sapiens); details: at 1 µM
[18] = target: Serine/threonine-protein kinase Chk2 (Homo sapiens) (UniProt O96017); details: at 0.1 µM
Sequence of Serine/threonine-protein kinase Chk2 (Homo sapiens) (O96017 whole entry): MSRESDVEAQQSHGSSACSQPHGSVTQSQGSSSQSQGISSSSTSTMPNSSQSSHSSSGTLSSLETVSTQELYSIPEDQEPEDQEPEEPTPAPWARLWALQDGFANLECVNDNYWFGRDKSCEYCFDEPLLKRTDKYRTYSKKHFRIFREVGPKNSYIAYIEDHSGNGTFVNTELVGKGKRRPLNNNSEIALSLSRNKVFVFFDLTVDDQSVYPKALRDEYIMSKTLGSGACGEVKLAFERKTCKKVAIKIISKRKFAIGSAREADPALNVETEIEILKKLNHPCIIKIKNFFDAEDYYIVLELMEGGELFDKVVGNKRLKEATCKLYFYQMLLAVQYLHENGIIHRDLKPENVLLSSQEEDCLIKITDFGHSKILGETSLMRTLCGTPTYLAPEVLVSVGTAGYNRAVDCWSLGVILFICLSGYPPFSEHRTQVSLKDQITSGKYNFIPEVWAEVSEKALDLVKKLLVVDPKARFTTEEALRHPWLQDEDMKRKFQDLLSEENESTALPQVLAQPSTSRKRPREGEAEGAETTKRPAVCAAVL

[19] = target: Serine/threonine-protein kinase Chk2 (Homo sapiens) (UniProt O96017); details: at 1 µM
[20] = target: Death-associated protein kinase 1 (Homo sapiens) (UniProt P53355); details: at 0.1 µM;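 further: reported figure is the mean inhibition of DAPK1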
Sequence of Death-associated protein kinase 1 (Homo sapiens) (P53355 whole entry, looked up): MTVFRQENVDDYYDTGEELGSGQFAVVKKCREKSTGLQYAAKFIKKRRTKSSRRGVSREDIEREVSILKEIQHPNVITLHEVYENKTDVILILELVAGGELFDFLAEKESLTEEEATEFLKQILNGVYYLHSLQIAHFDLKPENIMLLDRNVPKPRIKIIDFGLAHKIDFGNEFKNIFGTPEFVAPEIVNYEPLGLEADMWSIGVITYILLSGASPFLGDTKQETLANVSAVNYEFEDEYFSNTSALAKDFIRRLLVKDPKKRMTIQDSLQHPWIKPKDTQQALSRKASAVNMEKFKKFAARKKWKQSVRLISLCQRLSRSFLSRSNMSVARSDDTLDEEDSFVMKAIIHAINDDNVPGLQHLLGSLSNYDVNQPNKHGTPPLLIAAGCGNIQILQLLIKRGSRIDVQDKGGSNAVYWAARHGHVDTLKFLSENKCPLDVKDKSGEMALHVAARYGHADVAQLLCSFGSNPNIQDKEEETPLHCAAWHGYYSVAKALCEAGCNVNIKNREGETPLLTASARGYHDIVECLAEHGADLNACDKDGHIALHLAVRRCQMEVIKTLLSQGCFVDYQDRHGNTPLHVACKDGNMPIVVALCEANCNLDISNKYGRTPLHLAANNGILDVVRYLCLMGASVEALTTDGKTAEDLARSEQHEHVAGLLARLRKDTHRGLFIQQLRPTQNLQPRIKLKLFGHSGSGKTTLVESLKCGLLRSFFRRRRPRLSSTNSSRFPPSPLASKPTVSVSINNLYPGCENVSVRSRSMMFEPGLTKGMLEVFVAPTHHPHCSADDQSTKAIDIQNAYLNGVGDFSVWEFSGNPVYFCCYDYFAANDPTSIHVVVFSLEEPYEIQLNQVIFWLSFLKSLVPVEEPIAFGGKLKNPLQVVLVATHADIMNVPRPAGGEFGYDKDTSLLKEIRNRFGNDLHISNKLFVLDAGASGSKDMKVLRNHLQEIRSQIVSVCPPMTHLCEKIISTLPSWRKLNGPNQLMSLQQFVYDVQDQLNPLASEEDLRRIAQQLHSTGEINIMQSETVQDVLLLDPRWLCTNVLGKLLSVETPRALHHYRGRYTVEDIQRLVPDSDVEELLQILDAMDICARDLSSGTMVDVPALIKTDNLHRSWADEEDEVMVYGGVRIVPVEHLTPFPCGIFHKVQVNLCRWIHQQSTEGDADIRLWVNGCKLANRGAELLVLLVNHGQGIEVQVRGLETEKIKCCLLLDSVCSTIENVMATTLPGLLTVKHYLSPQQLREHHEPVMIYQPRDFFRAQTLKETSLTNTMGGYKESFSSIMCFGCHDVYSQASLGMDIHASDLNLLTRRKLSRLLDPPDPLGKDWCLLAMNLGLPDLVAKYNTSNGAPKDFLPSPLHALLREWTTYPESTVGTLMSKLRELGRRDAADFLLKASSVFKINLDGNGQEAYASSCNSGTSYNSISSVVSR

Sequence of 5'-AMP-activated protein kinase catalytic subunit alpha-2 (Homo sapiens) (P54646 whole entry, looked up): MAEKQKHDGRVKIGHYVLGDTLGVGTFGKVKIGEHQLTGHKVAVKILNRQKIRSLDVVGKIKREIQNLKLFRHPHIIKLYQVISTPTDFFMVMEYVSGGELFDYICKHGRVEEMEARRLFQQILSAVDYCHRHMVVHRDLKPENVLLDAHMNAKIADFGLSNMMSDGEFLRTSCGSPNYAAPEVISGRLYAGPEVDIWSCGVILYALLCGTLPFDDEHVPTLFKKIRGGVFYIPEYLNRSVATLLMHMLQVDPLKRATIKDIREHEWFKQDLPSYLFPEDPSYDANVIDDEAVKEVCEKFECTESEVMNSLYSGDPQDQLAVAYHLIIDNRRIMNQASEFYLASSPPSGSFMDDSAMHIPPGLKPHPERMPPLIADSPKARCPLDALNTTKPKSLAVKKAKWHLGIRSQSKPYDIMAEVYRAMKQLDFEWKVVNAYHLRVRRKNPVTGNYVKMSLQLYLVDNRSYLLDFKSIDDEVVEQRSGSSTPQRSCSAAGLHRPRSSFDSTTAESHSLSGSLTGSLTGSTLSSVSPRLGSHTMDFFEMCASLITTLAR

| SMILES | inhibition [1] [%] | inhibition [2] [%] | inhibition [3] [%] | inhibition [4] [%] | inhibition [5] [%] | inhibition [6] [%] | inhibition [7] [%] | inhibition [8] [%] | inhibition [9] [%] | inhibition [10] [%] | inhibition [11] [%] | inhibition [12] [%] | inhibition [13] [%] | inhibition [14] [%] | inhibition [15] [%] | inhibition [16] [%] | inhibition [17] [%] | inhibition [18] [%] | inhibition [19] [%] | inhibition [20] [%] |
| --- | --- | --- | --- | --- | --- | --- | --- | --- | --- | --- | --- | --- | --- | --- | --- | --- | --- | --- | --- | --- |
| CS(=O)(=O)CCNCc1coc(-c2ccc3ncnc(Nc4ccc(OCc5ccccc5)cc4)c3c2)c1 | 4.29 | 2.46 | 3.61 | 1.86 | -1.55 | 1.32 | 3.39 | 0.92 | 2.2 | 2.93 | 6.16 | 2.95 | 3.61 | 2.14 | 3.11 | 1.85 | 3.43 | 5.28 | 28.8 | 2.7 |
| Nc1ncc(-c2cccc(S(N)(=O)=O)c2)c2scc(-c3ccc(F)c(Cl)c3)c12 | 4.34 | 0.82 | 2.44 | 1.61 | 5.62 | 3.28 | 6.56 | 1.24 | 0.88 | 3.36 | 0.53 | 3.74 | 2.95 | 1.75 | 1.03 | 5.24 | 2.44 | 3.46 | 7.7 | 5.41 |
| COc1cc(Nc2nccc(Nc3ccc4c(C)n[nH]c4c3)n2)cc(OC)c1OC | 5.95 | 10.4 | 35.5 | 3.57 | 3.29 | 2.02 | 1.97 | 3.39 | 6.21 | 4.54 | 4.38 | 3.41 | 3.54 | 1.45 | 4.68 | 1.45 | 3.35 | 1.73 | 9.02 | 1.68 |
| CCCN(CCS(C)(=O)=O)Cc1ccc(-c2ccc3ncnc(Nc4ccc(OCc5cccc(F)c5)c(Cl)c4)c3c2)o1 | 2.91 | -7.52 | 4.57 | 1.22 | 3.8 | 1.68 | 7.08 | 0.15 | 1.73 | 0.86 | 0.76 | 1.58 | 1.84 | 1.01 | 2.17 | 7.57 | 6.58 | 5.44 | 6.1 | 8.24 |
| Clc1ccc(-c2nn3ncccc3c2-c2ccnc(Nc3ccccc3)n2)cc1 | 2.26 | 0.79 | 4.21 | 0.06 | 1.52 | -0.16 | -0.21 | 2.4 | 1.17 | 0.95 | 0.86 | 1.7 | 1.08 | 4.89 | -0.99 | -0.54 | -0.93 | 0.52 | 1.08 | 0.42 |
| COC(=O)c1sc(-n2cnc3cc(OC)c(OC)cc32)cc1OCc1ccccc1C(F)(F)F | 5.51 | 18.4 | 47.1 | 0.92 | 2.12 | 2.43 | 4.63 | 0.66 | 2.52 | 5.18 | 5.27 | 4.25 | 11.3 | 1.9 | 11.2 | 1.72 | 2.67 | 3.73 | 4.65 | 0.08 |
| Fc1ccc(-c2cc(-c3c[nH]nc3-c3ccccn3)ccn2)cc1 | 1.61 | -0.78 | -3.39 | -0.21 | 0.81 | 1.49 | 1.96 | -2.23 | -1.28 | 3.34 | 2.33 | 2.86 | 4.06 | -2.35 | -4.94 | 1.21 | -0.75 | 4.88 | 5.9 | 0.73 |
